Measured values published in paper PMC5540273 (PLoS ONE, 2017).

What was measured:
Conditions in all cases: concentration: 1 μM, replicates: in singlicate; n = 1
[1] = tested on: RPS6KA4(Kin.Dom.1-N-terminal)
[2] = tested on: RPS6KA4(Kin.Dom.2-C-terminal)
[3] = tested on: RPS6KA5(Kin.Dom.1-N-terminal)
[4] = tested on: RPS6KA5(Kin.Dom.2-C-terminal)
[5] = tested on: T1, RSK1(Kin.Dom.1-N-terminal)
T1 construct: gene RPS6KA1

[6] = tested on: T2, RSK1(Kin.Dom.2-C-terminal)
T2 construct: gene RPS6KA1

[7] = tested on: T3, RSK2(Kin.Dom.1-N-terminal)
T3 construct: gene RPS6KA3

[8] = tested on: T4, RSK2(Kin.Dom.2-C-terminal)
T4 construct: gene RPS6KA3

[9] = tested on: T5, RSK3(Kin.Dom.1-N-terminal)
T5 construct: gene RPS6KA2

[10] = tested on: T6, RSK3(Kin.Dom.2-C-terminal)
T6 construct: gene RPS6KA2

[11] = tested on: T7, RSK4(Kin.Dom.1-N-terminal)
T7 construct: gene RPS6KA6

[12] = tested on: T8, RSK4(Kin.Dom.2-C-terminal)
T8 construct: gene RPS6KA6

S6K1 = tested on: S6K1
SBK1 = tested on: SBK1
SGK2 = tested on: SGK2
SGK3 = tested on: SGK3
SGK = tested on: SGK
SIK2 = tested on: SIK2
SIK = tested on: SIK
SLK = tested on: SLK
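Also: KINOMEscan kinase panel screen.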

| Compound | %Inh [1] [%] | %Inh [2] [%] | %Inh [3] [%] | %Inh [4] [%] | %Inh [5] [%] | %Inh [6] [%] | %Inh [7] [%] | %Inh [8] [%] | %Inh [9] [%] | %Inh [10] [%] | %Inh [11] [%] | %Inh [12] [%] | %Inh (S6K1) [%] | %Inh (SBK1) [%] | %Inh (SGK2) [%] | %Inh (SGK3) [%] | %Inh (SGK) [%] | %Inh (SIK2) [%] | %Inh (SIK) [%] | %Inh (SLK) [%] |
| --- | --- | --- | --- | --- | --- | --- | --- | --- | --- | --- | --- | --- | --- | --- | --- | --- | --- | --- | --- | --- |
| COc1cc(Nc2nccc(N3CCC(NC(=O)c4cc5ccccc5s4)C3)n2)cc(OC)c1OC (stereo not shown) [GSK1379760] | 0 | 0 | 5 | 4 | 16 | 46 | 0 | 18 | 0 | 0 | 0 | 11 | 17 | 17 | 0 | 10 | 11 | 15 | 14 | 76 |
| Nc1n[nH]c2cnc(-c3ccccc3)cc12 [SB-642124] | 0 | 71 | 12 | 44 | 23 | 0 | 22 | 23 | 18 | 3 | 19 | 15 | 10 | 22 | 31 | 74 | 74 | 2 | 0 | 0 |
| Cc1ccc(C(=O)N2CC[C@@H](O)C2)cc1-n1c(C)cc(OCc2ccc(F)cc2F)c(Br)c1=O | 2 | 0 | 0 | 0 | 0 | 0 | 0 | 0 | 0 | 18 | 0 | 2 | 0 | 0 | 0 | 0 | 0 | 27 | 4 | 0 |
| Cc1ccc(S(=O)(=O)Nc2ccc(Nc3nccc(Nc4cccc5[nH]ncc45)n3)cc2)cc1 [GSK581271] | 0 | 0 | 0 | 0 | 1 | 14 | 15 | 0 | 5 | 0 | 0 | 0 | 14 | 26 | 9 | 0 | 0 | 67 | 36 | 0 |
| O=C(NC1CCN(c2ccnc(Nc3ccc(F)cc3)n2)C1)c1cc2ccccc2s1 (stereo not shown) [GSK1379716] | 17 | 0 | 29 | 0 | 22 | 13 | 4 | 0 | 20 | 4 | 0 | 24 | 0 | 24 | 0 | 0 | 14 | 6 | 11 | 32 |
| Cl.NC(=O)c1cccc(Nc2nccc(Nc3ccc(Oc4c(Cl)cccc4Cl)c(Cl)c3)n2)c1 [GW659009] | 0 | 0 | 0 | 5 | 0 | 0 | 0 | 5 | 3 | 0 | 0 | 0 | 0 | 24 | 4 | 0 | 19 | 0 | 90.2 | 0 |
| COc1cccc(NC(=O)NC2CCN(c3ccnc(Nc4cc(OC)c(OC)c(OC)c4)n3)C2)c1 (stereo not shown) [GSK1379763] | 0 | 0 | 0 | 35 | 12 | 4 | 0 | 8 | 12 | 0 | 0 | 0 | 0 | 15 | 0 | 7 | 0 | 4 | 0 | 42 |
| c1ccc(-c2cnc3nccnn23)cc1 [AH20685] | 0 | 0 | 9 | 0 | 0 | 0 | 0 | 0 | 0 | 0 | 0 | 0 | 10 | 5 | 0 | 0 | 0 | 0 | 0 | 11 |
| Cc1ccc(C)c(NC(=O)NC2CCN(c3ccnc(Nc4ccc(F)cc4)n3)C2)c1 (stereo not shown) [GSK1379720] | 8 | 0 | 0 | 22 | 13 | 0 | 3 | 0 | 0 | 0 | 0 | 6 | 8 | 1 | 2 | 0 | 0 | 0 | 0 | 0 |
| COc1cc(Nc2nccc(N3CCC(NC(=O)Nc4cccc(C(C)=O)c4)C3)n2)cc(OC)c1OC (stereo not shown) [GSK1379753] | 7 | 0 | 9 | 6 | 15 | 5 | 10 | 67 | 17 | 0 | 15 | 12 | 19 | 11 | 5 | 0 | 0 | 0 | 0 | 30 |
| Cn1cc(-c2[nH]c3cc(NC(=O)[C@H](N)C4CCCCC4)cc4c3c2C=NNC4=O)cn1 | 96.8 | 96.2 | 34 | 59 | 60 | 72 | 85 | 0 | 65 | 5 | 86 | 35 | 76 | 96.2 | 83 | 99.1 | 95.7 | 95.2 | 90.8 | 14 |
| COc1cccc(C2=C(Nc3ccc(Cl)c(C(=O)O)c3)C(=O)NC2=O)c1 [SB-390769] | 17 | 0 | 13 | 0 | 29 | 0 | 100 | 20 | 14 | 0 | 100 | 0 | 2 | 99.9 | 19 | 100 | 0 | 0 | 0 | 16 |
| NCCCC(NC(=O)c1cc(Br)c(-c2ccnc3[nH]ccc23)s1)c1ccccc1.O=C(O)C(F)(F)F.O=C(O)C(F)(F)F (stereo not shown) [GSK1287544] | 53 | 1 | 51 | 5 | 0 | 0 | 29 | 0 | 12 | 0 | 8 | 0 | 58 | 44 | 65 | 52 | 54 | 0 | 19 | 14 |
| FC(F)(F)c1ccc(/C=C/c2cncnc2Nc2ccc3[nH]c(Cc4ccccc4)nc3c2)cc1 [GW709199] | 25 | 0 | 0 | 6 | 3 | 0 | 11 | 48 | 13 | 0 | 0 | 0 | 0 | 0 | 0 | 0 | 0 | 4 | 20 | 5 |
| O=C(Nc1n[nH]c2cc(-c3ccoc3)ccc12)C1CC1 [SB-738481] | 0 | 11 | 0 | 0 | 12 | 0 | 1 | 0 | 0 | 2 | 3 | 1 | 36 | 0 | 5 | 28 | 1 | 0 | 0 | 2 |
| COc1cc2c(cc1OCCN1CCNCC1)ncc1c3ccc(C#N)cc3[nH]c21 | 0 | 20 | 0 | 38 | 13 | 12 | 54 | 0 | 16 | 0 | 73 | 7 | 52 | 63 | 46 | 34 | 67 | 79 | 18 | 23 |
| COc1cccc(C(=O)Nc2cccc(Oc3ccc4nc(NC(=O)C5CC5)cn4n3)c2)c1 | 40 | 10 | 0 | 19 | 0 | 12 | 9 | 0 | 5 | 1 | 0 | 0 | 0 | 0 | 0 | 23 | 0 | 27 | 63 | 49 |
